Reference: PubChem BioAssay (NCI)
This is part of a sample that, as a whole, favours compounds with a hit. Of some 83,000 tested, about 20% had one in any assay.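 Values shown are percent growth following 48 h exposure of cells in 96-well plates to a single concentration of compound; below 10 was considered active.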 Unmarked numbers belong to inactive results. Activity calls are given as the source filed them.

System: HOP-92 NSCLC
Assay: NCI-60 one-dose screen, 48 h (100 = growth as untreated, 0 = no growth, -100 = all killed)
Conditions: 10 µM unless noted

Row | Compound | growth
1 | Nc1[nH]n2cc(-c3ccc(F)cc3)nc2c1N=Nc1ccc(S(N)(=O)=O)cc1 | 74.9%
2 | O=C(Nc1ncccc1OCc1ccccc1)NC1CCCCCC1 | 68.4%
3 | CCNc1nc(O)c(/C=C2\C=Nc3ncccc32)s1 | 4.42% (active)
4 | Cn1cc(-c2nn3cc(-c4cccs4)nc3s2)c2cc(F)ccc21 | 39.6%
5 | Cc1ccc(-c2nc(/C=C3/C(=O)Nc4ccc(F)cc43)c3ccccn23)cc1 | 82.2%
6 | O=[N+]([O-])c1ccc(-c2cn3nc(-c4c[nH]c5ccccc45)sc3n2)cc1 | 102%
7 | O=C(CI)NC(=O)NC(=O)NCc1ccccc1 | -17.4% (active)
8 | O=C(Nc1cc(Cl)ccc1O)c1cccc(Nc2ccnc(C(F)(F)F)c2)c1 | 53.6%
9 | N#Cc1c(Nc2ccc(N3CCOCC3)cc2)nc(SCC(=O)c2ccc(Br)cc2)nc1-c1ccccc1 | 99.7%
10 | COc1cc(OC)c(/C=C/C(=O)c2c(O)cc(OC)c(C3CCN(C)CC3)c2OC)c(OC)c1 | -12.2% (active)
11 | CCS/C(Nc1ccccc1)=C(\C#N)C(=O)Nc1ccc(OC)cc1 | 44.5%
12 | C=CN(C(=O)N1CCN(c2cc3c(cc2F)c(=O)c(C(=O)O)cn3C2CC2)CC1)c1nc(-c2ccc(OC)cc2)cs1 | -14.1% (active)
13 | O=C(Nc1ccccc1[N+](=O)[O-])c1ccc(Cl)c(Cl)c1 | 69.7%
14 | CCn1cc(CNc2ccc(C(=O)Nc3cc4cc(OC)c(OC)cc4c(C)n3)cc2)cn1 | 59.5%
15 | COc1ccc2c(c1)c(-c1nc(-c3c[nH]c4ncccc34)cs1)cn2CCCN1CCOCC1 | 27.9%
16 | C[n+]1ccc(CCc2c[nH]c3ccccc23)cc1 | 93.9%
17 | CC(C)CCN(CCC(C)C)CC(O)c1cc2c(c3ccccc13)CCCC2 (stereo not given) | 40.2%
18 | CO[C@H]1CC(=O)n2c3ccccc3c3c4c(c5c6ccccc6n1c5c32)C(=O)NC4=O | 86.1%
19 | COc1ccc(C2=CN3CC=CC3CC2=O)cc1 (stereo not given) | 107%
20 | COc1cccc(/C=C/C(=O)c2cc3c(N)c(C(=O)Nc4cccc5ccccc45)sc3nc2C)c1 | 68.8%

Row | Compound | growth
21 | Cc1ccc(CNc2ccc3nc(CCC(C)C)[nH]c3c2)cc1 | 56.7%
22 | COc1ccc(/C(C)=C(/c2ccc(OCCCN(C)C)cc2)c2ccc(OC(=O)c3ccccc3)cc2)cc1 | 52.5%
23 | COC(=O)CC[C@@H]1O[C@@H](c2ccc(F)cc2)[C@@H](O)[C@H]1O | 93.9%
24 | O=C1/C=C/[C@@H](O)[C@@H]2C[C@@H](O)C[C@H]2/C=C/CCC[C@H](CCO)O1 | -7.37% (active)
25 | COc1cccc(-c2cc(-c3cccc(Cl)c3)c(C#N)c(=O)[nH]2)c1 | 51.7%
26 | COc1ccc(CNc2c3ccccc3nc3ccccc23)c(OC)c1 | -13.6% (active)
27 | CCN(CC)c1ccc(CNc2cc(C)nc3ccccc23)cc1 | 49.6%
28 | O=C1Nc2ccccc2/C1=C\c1c[nH]c2ccc(Br)cc12 | 64.6%
29 | O=C(CCCCCNC(=O)c1cc(=O)c(O)co1)Nc1ccccc1 | 99.8%
30 | CCOc1ccc(-n2nc(C(=O)NCc3ccccc3OC)nc2-c2cc(OC)c(OC)c(OC)c2)cc1 | 29%
31 | COc1ccc(-c2nc(/C=C3\C(=O)N(C)c4ccccc43)c3ccccn23)cc1 | 84.1%
32 | FC(F)(F)Oc1cccc(-c2cnc3ccc(-c4ccncc4)nn23)c1 | 17.4%
33 | CCN1C(=O)N(CC)C2C1NN=c1s/c(=C3\C(=O)N(CC(C)C)c4ccccc43)c(=O)n12 (stereo not given) | 66.3%
34 | COc1cc(OC)c(C(=O)C(CN(C)C)CN(C)C)cc1OC | 40%
35 | Cc1ccc(/C=C/C(=O)c2ccc(-n3cc(CN4CCN(c5cc6c(cc5F)c(=O)c(C(=O)O)cn6C5CC5)CC4)nn3)cc2)cc1 | 76.2%
36 | NC1(CO)COC(c2ccccc2)OC1 (stereo not given) | 96.7%
37 | COc1cc(C2C(C(=O)OCc3ccccc3)=C(C)NC(C)=C2C(=O)OCc2ccccc2)cc(OC)c1OC | -4.65% (active)
38 | CC1=C(CCC(C)NCc2ccc(OCCCN3CCCCC3)cc2)C(C)(C)CCC1 (stereo not given) | -83% (active)
39 | N#C/C(=C\c1ccc([N+](=O)[O-])cc1)n1nnc2cc(F)c(F)cc21 | 9.03% (active)
40 | CS(=O)(=O)c1ccc(NC(=O)c2ccccc2)nc1 | 106%

System: NCI-H522 lung
Assay: as above
Conditions: 10 µM unless noted

Row | Compound | growth
41 | Nc1[nH]n2cc(-c3ccc(F)cc3)nc2c1N=Nc1ccc(S(N)(=O)=O)cc1 | 55.3%
42 | O=C(Nc1ncccc1OCc1ccccc1)NC1CCCCCC1 | 72.6%
43 | CCNc1nc(O)c(/C=C2\C=Nc3ncccc32)s1 | -28.6% (active)
44 | Cn1cc(-c2nn3cc(-c4cccs4)nc3s2)c2cc(F)ccc21 | 5.4% (active)
45 | Cc1ccc(-c2nc(/C=C3/C(=O)Nc4ccc(F)cc43)c3ccccn23)cc1 | 62.7%
46 | O=[N+]([O-])c1ccc(-c2cn3nc(-c4c[nH]c5ccccc45)sc3n2)cc1 | 80.7%
47 | O=C(CI)NC(=O)NC(=O)NCc1ccccc1 | -82% (active)
48 | O=C(Nc1cc(Cl)ccc1O)c1cccc(Nc2ccnc(C(F)(F)F)c2)c1 | 30.6%
49 | N#Cc1c(Nc2ccc(N3CCOCC3)cc2)nc(SCC(=O)c2ccc(Br)cc2)nc1-c1ccccc1 | 96.2%
50 | COc1cc(OC)c(/C=C/C(=O)c2c(O)cc(OC)c(C3CCN(C)CC3)c2OC)c(OC)c1 | -80% (active)
51 | CCS/C(Nc1ccccc1)=C(\C#N)C(=O)Nc1ccc(OC)cc1 | 0.635% (active)
52 | C=CN(C(=O)N1CCN(c2cc3c(cc2F)c(=O)c(C(=O)O)cn3C2CC2)CC1)c1nc(-c2ccc(OC)cc2)cs1 | 12.7%
53 | O=C(Nc1ccccc1[N+](=O)[O-])c1ccc(Cl)c(Cl)c1 | 69.9%
54 | CCn1cc(CNc2ccc(C(=O)Nc3cc4cc(OC)c(OC)cc4c(C)n3)cc2)cn1 | 9.72% (active)
55 | COc1ccc2c(c1)c(-c1nc(-c3c[nH]c4ncccc34)cs1)cn2CCCN1CCOCC1 | 26.3%
56 | C[n+]1ccc(CCc2c[nH]c3ccccc23)cc1 | 81.4%
57 | CC(C)CCN(CCC(C)C)CC(O)c1cc2c(c3ccccc13)CCCC2 (stereo not given) | 56.7%
58 | CO[C@H]1CC(=O)n2c3ccccc3c3c4c(c5c6ccccc6n1c5c32)C(=O)NC4=O | 58.9%
59 | COc1ccc(C2=CN3CC=CC3CC2=O)cc1 (stereo not given) | 85.2%
60 | COc1cccc(/C=C/C(=O)c2cc3c(N)c(C(=O)Nc4cccc5ccccc45)sc3nc2C)c1 | 12%

Row | Compound | growth
61 | Cc1ccc(CNc2ccc3nc(CCC(C)C)[nH]c3c2)cc1 | 84.2%
62 | COc1ccc(/C(C)=C(/c2ccc(OCCCN(C)C)cc2)c2ccc(OC(=O)c3ccccc3)cc2)cc1 | 75.1%
63 | COC(=O)CC[C@@H]1O[C@@H](c2ccc(F)cc2)[C@@H](O)[C@H]1O | 99.7%
64 | O=C1/C=C/[C@@H](O)[C@@H]2C[C@@H](O)C[C@H]2/C=C/CCC[C@H](CCO)O1 | -12.4% (active)
65 | COc1cccc(-c2cc(-c3cccc(Cl)c3)c(C#N)c(=O)[nH]2)c1 | 62.2%
66 | COc1ccc(CNc2c3ccccc3nc3ccccc23)c(OC)c1 | 40.6%
67 | CCN(CC)c1ccc(CNc2cc(C)nc3ccccc23)cc1 | 53.5%
68 | O=C1Nc2ccccc2/C1=C\c1c[nH]c2ccc(Br)cc12 | 35.8%
69 | O=C(CCCCCNC(=O)c1cc(=O)c(O)co1)Nc1ccccc1 | 90.9%
70 | CCOc1ccc(-n2nc(C(=O)NCc3ccccc3OC)nc2-c2cc(OC)c(OC)c(OC)c2)cc1 | 35.7%
71 | COc1ccc(-c2nc(/C=C3\C(=O)N(C)c4ccccc43)c3ccccn23)cc1 | 58.7%
72 | FC(F)(F)Oc1cccc(-c2cnc3ccc(-c4ccncc4)nn23)c1 | 1.55% (active)
73 | CCN1C(=O)N(CC)C2C1NN=c1s/c(=C3\C(=O)N(CC(C)C)c4ccccc43)c(=O)n12 (stereo not given) | -2.72% (active)
74 | COc1cc(OC)c(C(=O)C(CN(C)C)CN(C)C)cc1OC | -73.7% (active)
75 | Cc1ccc(/C=C/C(=O)c2ccc(-n3cc(CN4CCN(c5cc6c(cc5F)c(=O)c(C(=O)O)cn6C5CC5)CC4)nn3)cc2)cc1 | 88.6%
76 | NC1(CO)COC(c2ccccc2)OC1 (stereo not given) | 87.1%
77 | COc1cc(C2C(C(=O)OCc3ccccc3)=C(C)NC(C)=C2C(=O)OCc2ccccc2)cc(OC)c1OC | 25%
78 | CC1=C(CCC(C)NCc2ccc(OCCCN3CCCCC3)cc2)C(C)(C)CCC1 (stereo not given) | -79.4% (active)
79 | N#C/C(=C\c1ccc([N+](=O)[O-])cc1)n1nnc2cc(F)c(F)cc21 | 36.9%
80 | CS(=O)(=O)c1ccc(NC(=O)c2ccccc2)nc1 | 68.9%
